PubChem BioAssay (NCI)
Compounds without any hit were thinned out: in the full panel of roughly 83,000, 20% have a hit.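 Method: cells in 96-well plates; compound added at one concentration; 48 h incubation; percent growth measured; values under 10 scored active.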 The source made the active and inactive calls.

Columns and labels:
Test in all cases: NCI-60 one-dose screen, 48 h (100 = growth as untreated, 0 = no growth, -100 = all killed)
Conditions in all cases: 10 µM unless noted
SN12C renal = test system: SN12C renal
UO-31 renal = test system: UO-31 renal
TK-10 renal = test system: TK-10 renal
ACHN renal = test system: ACHN renal
CAKI-1 renal = test system: CAKI-1 renal
A498 renal = test system: A498 renal
CCRF-CEM leukemia = test system: CCRF-CEM leukemia
MOLT-4 leukemia = test system: MOLT-4 leukemia
SR leukemia = test system: SR leukemia

Measured: growth

CCOC(=O)c1c(Cl)c2c(n1Cc1ccccc1)-c1oncc1CCC2
active: SR leukemia 0.79%
inactive: SN12C renal 63.9% | UO-31 renal 72.4% | TK-10 renal 98.9% | ACHN renal 65.8% | CAKI-1 renal 59.5% | A498 renal 56.9% | CCRF-CEM leukemia 59.7% | MOLT-4 leukemia 52.6%

O=CCCCC(O)C=O (stereo unspecified)
inactive: SN12C renal 97.6% | UO-31 renal 81.5% | TK-10 renal 104% | ACHN renal 103% | CAKI-1 renal 101% | A498 renal 98.7% | CCRF-CEM leukemia 102% | MOLT-4 leukemia 94% | SR leukemia 90.5%

Oc1ccc(-c2nc(-c3ccc4oc5ccc(-c6[nH]c(-c7ccc(O)cc7)nc6-c6ccccc6)cc5c4c3)c(-c3ccccc3)[nH]2)cc1
inactive: SN12C renal 39.3% | UO-31 renal 39.2% | TK-10 renal 80.3% | ACHN renal 73.5% | CAKI-1 renal 69.5% | A498 renal 77.5% | CCRF-CEM leukemia 43.9% | MOLT-4 leukemia 57.1% | SR leukemia 43.1%

O=C(NC1CCN(Cc2ccccc2)CC1)c1cc2nc(-c3ccc(Cl)s3)cc(C(F)(F)F)n2n1
inactive: SN12C renal 91.3% | UO-31 renal 96.1% | TK-10 renal 84.9% | ACHN renal 96.4% | CAKI-1 renal 102% | A498 renal 98.6%
active: CCRF-CEM leukemia -21.7% | MOLT-4 leukemia -34.3% | SR leukemia -8.99%

COC(=O)C1=C(C)NC(C)=C(C(=O)OC)C(N2C(=O)CCC2=O)C1 (stereo unspecified)
inactive: SN12C renal 88.7% | UO-31 renal 81.9% | TK-10 renal 123% | ACHN renal 99% | CAKI-1 renal 92.6% | A498 renal 109% | CCRF-CEM leukemia 35.3% | MOLT-4 leukemia 78.1% | SR leukemia 37.3%

COc1ccc(C(=O)C2CC2c2ccc(Cl)cc2)cc1 (stereo unspecified)
active: CCRF-CEM leukemia 9.89%
inactive: SN12C renal 85% | UO-31 renal 64.4% | TK-10 renal 103% | ACHN renal 78.6% | CAKI-1 renal 87.9% | A498 renal 114% | MOLT-4 leukemia 41.2% | SR leukemia 77.8%

CCOc1ccccc1CN1CCc2nc3cc(C(C)(C)C)[nH]n3c(=O)c2C1
inactive: SN12C renal 104% | UO-31 renal 93.4% | TK-10 renal 97.6% | ACHN renal 95.4% | CAKI-1 renal 99.9% | A498 renal 101% | CCRF-CEM leukemia 91.8% | MOLT-4 leukemia 94.7% | SR leukemia 88.5%

COc1cc(C(=O)NN=C2c3ccccc3-c3ccccc32)cc(OC)c1OC
inactive: SN12C renal 41.6% | UO-31 renal 46.5% | TK-10 renal 55.5% | ACHN renal 46.4% | CAKI-1 renal 24.6% | CCRF-CEM leukemia 25.5% | MOLT-4 leukemia 39.3% | SR leukemia 13.9%
active: A498 renal 6.68%

c1ccc2cc3c(Nc4ccc(N5CCOCC5)cc4)ccnc3cc2c1
inactive: SN12C renal 94.5% | UO-31 renal 81.2% | TK-10 renal 107% | ACHN renal 94.8% | CAKI-1 renal 92.8% | A498 renal 77.6% | CCRF-CEM leukemia 77.4% | MOLT-4 leukemia 78.1% | SR leukemia 81.3%

CN(C)c1ccc(/C=C/c2ccnc3c(O)cccc23)cc1
inactive: SN12C renal 21.3% | TK-10 renal 41.6% | ACHN renal 12.7% | A498 renal 45.1%
active: UO-31 renal -2.54% | CAKI-1 renal -3.49% | CCRF-CEM leukemia 6.75% | MOLT-4 leukemia -13.2% | SR leukemia -11.1%

CCOC(=O)CSc1c(-c2ccccc2)c2cc(Cl)ccc2[nH]c1=O
inactive: SN12C renal 102% | UO-31 renal 86.2% | TK-10 renal 107% | ACHN renal 97.6% | CAKI-1 renal 92% | A498 renal 101% | CCRF-CEM leukemia 95.7% | MOLT-4 leukemia 88.3% | SR leukemia 75.8%

O=C1OC(c2ccccc2)(c2ccccc2)c2ccsc21
inactive: SN12C renal 98.8% | UO-31 renal 88.6% | TK-10 renal 101% | ACHN renal 97.9% | CAKI-1 renal 101% | A498 renal 96.6% | CCRF-CEM leukemia 89.2% | MOLT-4 leukemia 76% | SR leukemia 84.5%

O=C(NCCCN1CCC(N2CCCCC2)CC1)C1=Cc2cc(Br)ccc2OC1
inactive: SN12C renal 57.7% | UO-31 renal 21.8% | TK-10 renal 60% | ACHN renal 37.7% | CAKI-1 renal 54.5% | A498 renal 52.7% | CCRF-CEM leukemia 27.4% | MOLT-4 leukemia 11.9% | SR leukemia 11.4%

COc1ccccc1CNC(=O)C1c2ccccc2C(=O)N(CC(C)C)C1c1cccs1 (stereo unspecified)
inactive: SN12C renal 76.6% | UO-31 renal 92% | TK-10 renal 75.9% | ACHN renal 54.2% | CAKI-1 renal 53.4% | A498 renal 42.4% | CCRF-CEM leukemia 24% | MOLT-4 leukemia 27.1% | SR leukemia 17.3%

FC(F)(F)c1cccc(Nc2nc(-c3ccccc3)nc3ncccc23)c1
active: A498 renal -4.48% | CCRF-CEM leukemia -21.6% | MOLT-4 leukemia 7.45% | SR leukemia -37.4%
inactive: SN12C renal 75.8% | UO-31 renal 82.4% | TK-10 renal 94.2% | ACHN renal 76.2% | CAKI-1 renal 40.4%

CCOc1cccc(/C=N\Nc2nc(=O)cc(C(=O)OC)s2)c1O
inactive: SN12C renal 59.1% | UO-31 renal 49.7% | TK-10 renal 107% | ACHN renal 68.8% | CAKI-1 renal 65.9% | A498 renal 87.2% | CCRF-CEM leukemia 38.4% | MOLT-4 leukemia 53.6% | SR leukemia 50.7%

O=S(=O)(c1ccc(NC(=S)NC23CC4CC(CC(C4)C2)C3)cc1)N1CCCCC1
active: MOLT-4 leukemia -14.7% | SR leukemia -21.9%
inactive: SN12C renal 96.5% | UO-31 renal 61.6% | TK-10 renal 111% | ACHN renal 93.6% | CAKI-1 renal 61.8% | A498 renal 78.8% | CCRF-CEM leukemia 13.9%

O=C(O)CCCN1C(=O)C2C3CCC(C3)C2C1=O (stereo unspecified)
inactive: SN12C renal 103% | UO-31 renal 90.5% | TK-10 renal 98.2% | ACHN renal 109% | CAKI-1 renal 97.2% | A498 renal 105% | CCRF-CEM leukemia 108% | MOLT-4 leukemia 104% | SR leukemia 112%

COc1ccc(C)c2sc(N(Cc3cccnc3)C(=O)c3ccc(C#N)cc3)nc12
inactive: TK-10 renal 18%
active: SN12C renal 7.62% | UO-31 renal -50.8% | ACHN renal 5.85% | CAKI-1 renal -33.1% | A498 renal 2.59% | CCRF-CEM leukemia 8.67% | MOLT-4 leukemia 3.94% | SR leukemia 8.52%

Cc1ccc(OCCCCCCNCCO)c(C)c1
active: SN12C renal 7.94% | UO-31 renal -21% | CAKI-1 renal -8.91% | CCRF-CEM leukemia 7.2%
inactive: TK-10 renal 28.9% | ACHN renal 15.3% | A498 renal 35.3% | MOLT-4 leukemia 10.6% | SR leukemia 11.2%

CC1(C)CC2(C)OC2C2(C1)N=NC(=Nc1ccccc1)O2 (stereo unspecified)
inactive: SN12C renal 61.9% | UO-31 renal 20.8% | TK-10 renal 13.6% | ACHN renal 21.2% | CAKI-1 renal 57.4% | A498 renal 125% | CCRF-CEM leukemia 10.7% | MOLT-4 leukemia 19.9% | SR leukemia 11.3%

O=C(Nc1ccccc1O)c1ccc(Oc2cccc(C(=O)Nc3ccccc3O)c2)cc1
inactive: SN12C renal 15.4% | TK-10 renal 28.3% | ACHN renal 15.8% | A498 renal 20.5%
active: UO-31 renal 5.32% | CAKI-1 renal -0.0411% | CCRF-CEM leukemia -6.44% | MOLT-4 leukemia -28.5% | SR leukemia -28.6%

O=C(NC1CCCCC1)C(c1cccs1)N(CCc1ccccc1)C(=O)c1ccco1 (stereo unspecified)
inactive: SN12C renal 92.2% | UO-31 renal 100% | TK-10 renal 94.5% | ACHN renal 94.6% | CAKI-1 renal 83% | A498 renal 93% | CCRF-CEM leukemia 93.8% | MOLT-4 leukemia 84.9% | SR leukemia 85.8%

CCOC(=O)c1cc2c(n1Cc1cccc(OC)c1)-c1oncc1CCC2
active: A498 renal 6.51% | CCRF-CEM leukemia 3.19%
inactive: SN12C renal 56.7% | UO-31 renal 16.7% | TK-10 renal 48.1% | ACHN renal 47.3% | CAKI-1 renal 29.6% | MOLT-4 leukemia 35.8% | SR leukemia 10.1%

O=C(Nc1ccc(F)c(Cl)c1)Nc1ccc(Cl)c(Cl)c1
inactive: SN12C renal 75.8% | UO-31 renal 79.2% | TK-10 renal 101% | ACHN renal 96% | CAKI-1 renal 76.1% | A498 renal 69.6% | CCRF-CEM leukemia 64.8% | MOLT-4 leukemia 43.9% | SR leukemia 10.2%

O=NN(Cc1cccnc1)C(=O)NC1CCCCC1
inactive: SN12C renal 98.9% | UO-31 renal 90% | TK-10 renal 114% | ACHN renal 96.5% | CAKI-1 renal 93.9% | A498 renal 103% | CCRF-CEM leukemia 102% | MOLT-4 leukemia 111% | SR leukemia 99.7%

O=C(Nc1ccsc1C(=O)NC1CCCCC1)c1ccc(F)cc1
inactive: SN12C renal 98.3% | UO-31 renal 94.4% | TK-10 renal 114% | ACHN renal 101% | CAKI-1 renal 95.6% | A498 renal 95.5% | CCRF-CEM leukemia 66.6% | MOLT-4 leukemia 95.6% | SR leukemia 79.4%

CCOC(=O)C1(C(=O)OCC)N=C(c2ccccc2)C=C1c1ccccc1
inactive: SN12C renal 89.8% | UO-31 renal 76% | TK-10 renal 112% | ACHN renal 87.7% | CAKI-1 renal 83.1% | A498 renal 84.4% | CCRF-CEM leukemia 77.5% | MOLT-4 leukemia 81.1% | SR leukemia 69.7%

O=C(CSc1ncccc1C(=O)O)Nc1ccc(Oc2ccccc2)cc1
inactive: SN12C renal 102% | UO-31 renal 78.1% | TK-10 renal 105% | ACHN renal 107% | CAKI-1 renal 95.8% | A498 renal 96.7% | CCRF-CEM leukemia 99.6% | MOLT-4 leukemia 84.6% | SR leukemia 78.2%
